Reference: PubChem BioAssay (NCI)
This is part of a sample that, as a whole, favours compounds with a hit. Of some 83,000 tested, about 20% had one in any assay.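 In brief: 96-well plates, 48 h treatment, single concentration, percent growth endpoint.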 Calls of active or inactive are those of the source. The calls were made as follows: active = growth percent below 10; inactive = the rest.

System: HL-60(TB) leukemia
Assay: NCI-60 one-dose screen, 48 h (100 = growth as untreated, 0 = no growth, -100 = all killed)
Conditions: 10 µM unless noted

Q: `CCN1CCCC(N2c3ccccc3Sc3ccccc32)C1` (stereo not drawn) was tested. Which growth did it give?
A: 93.1% (inactive)

Q: With `O=C(NCOC(O)C(Cl)(Cl)Cl)NCOC(O)C(Cl)(Cl)Cl` (stereo not drawn) as the compound, how does the growth read?
A: 0.027% (active)

Q: For `COC(=O)c1nc(-c2ccccc2)oc1S(=O)(=O)Cc1ccccc1`, which growth is on record?
A: 16.8% (inactive)

Q: `O=c1oc2c(cc1-c1ccc(F)cc1)C(O)Oc1ccccc1-2` (stereo not drawn) was tested. Which growth did it give?
A: 101% (inactive)

Q: `Cc1ccc(C)c(NC(=O)c2sc3c(=O)[nH]cnc3c2C)c1` was tested. Which growth did it give?
A: 65.4% (inactive)

Q: For `CCCCCCCCCCCCCCCCCCOc1ccc(CC(=O)OCC[N+]2(C)CCCCC2)cc1`, which growth is on record?
A: 83.4% (inactive)

Q: For `COc1ccc(-c2cc(-c3ccccc3)nc(N3CCN(CCNc4ccnc5cc(Cl)ccc45)CC3)n2)cc1`, which growth is on record?
A: -39.8% (active)

Q: How did the growth turn out when `COc1ccc(-c2[nH]c3ccccc3c2-c2ccc(OC)cc2)cc1` was run?
A: 24.6% (inactive)

Q: `COc1cccc(-n2cc(-c3nc(Cl)c4ccccc4n3)nn2)c1` was tested. Which growth did it give?
A: 97.3% (inactive)

Q: Which growth does the source give for `COc1cc(Nc2nc(NCCN)nc3cc[nH]c(=O)c23)cc(OC)c1` here?
A: 71.8% (inactive)

Q: With `CC[C@H](C)[C@H](NC(=O)[C@H](CCCCN)NC(=O)[C@H](CCCCN)NC(=O)[C@@H](NC(=O)[C@@H](NC(=O)[C@@H](N)Cc1cnc[nH]1)[C@@H](C)CC)[C@@H](C)CC)C(=O)N[C@@H](CCCNC(=N)N)C(=O)N[C@H](C(=O)N[C@@H](Cc1c[nH]c2ccccc12)C(=O)N[C@@H](Cc1ccc(O)cc1)C(=O)N[C@@H](CCCNC(=N)N)C(=O)N[C@@H](CCCCN)C(=O)N[C@@H](C)C(=O)N[C@@H](Cc1c[nH]c2ccccc12)C(=O)N[C@@H](Cc1cnc[nH]1)C(=O)N[C@H](C(=O)N[C@@H](CC(C)C)C(=O)NCC(=O)N[C@@H](CCCCN)C(=O)N[C@H](C(N)=O)C(C)C)C(C)C)[C@@H](C)O` as the compound, how does the growth read?
A: 89.5% (inactive)

Q: How did the growth turn out when `COc1ccc(C(=O)c2cc3c(N)c(C(=O)Nc4cccc(Br)c4C)sc3nc2C)cc1` was run?
A: -58.7% (active)

Q: Which growth does the source give for `Cc1ccc(-n2cc(-c3ccccc3)c3c2N=NN2CCN=C32)cc1` here?
A: 101% (inactive)

Q: How did the growth turn out when `O=C(/C=C/c1cccc(Cl)c1)c1ccc(O)c(CN2CCN(c3cc4c(cc3F)c(=O)c(C(=O)O)cn4C3CC3)CC2)c1` was run?
A: 27.3% (inactive)

Q: Which growth does the source give for `C[C@@H]1CC[C@@H]2[C@@H]1[C@H](OC(=O)/C=C/c1ccccc1)[C@]1(c3ccccc3)C[C@@H](NC(=O)CO)[C@@]2(C)O1` here?
A: 97.7% (inactive)

Q: With `O=C1C2C(C(=O)N1CC[Se][Se]CCN1C(=O)C3C(C1=O)[C@H]1C=C[C@@H]3C1)[C@H]1C=C[C@@H]2C1` (stereo partly drawn) as the compound, how does the growth read?
A: -54.7% (active)

Q: `Clc1c(Cl)[n+](Cc2ccc3ccccc3c2)cn1Cc1ccc2ccccc2c1` was tested. Which growth did it give?
A: -54.7% (active)

Q: Which growth does the source give for `CCC(CC)NCC(C)(C)O` here?
A: 97.7% (inactive)

Q: For `COc1cc(-c2csc(NC(=O)Nc3cc(Cl)cc(Cl)c3)n2)cc(OC)c1OC`, which growth is on record?
A: 34.9% (inactive)

Q: With `ClC(Cl)c1nc(-c2ccccc2)nc2cc(-c3ccccc3)nn12` as the compound, how does the growth read?
A: 94.9% (inactive)

Q: How did the growth turn out when `Cc1ccc(S(=O)(=O)NNC(=O)/C(=C\c2ccc(Cl)cc2)c2nc3ccccc3s2)cc1` was run?
A: 89.7% (inactive)

Q: `Cc1ccc2nc(Cl)c(-c3nc4ccccc4o3)cc2c1` was tested. Which growth did it give?
A: 94.4% (inactive)

Q: Which growth does the source give for `COc1cc2cc(Oc3ccc(NC(=O)c4ccccc4)cc3)c(C)nc2cc1OC` here?
A: 100% (inactive)

Q: Which growth does the source give for `CN1CCN(c2ccc(OC(F)(F)F)c(Nc3ncc4c(n3)-c3c(c(C(N)=O)nn3CCO)CC4)c2)CC1` here?
A: -20.5% (active)

Q: `NNC(=S)N1N=C(c2cc3ccccc3o2)CC1c1c[nH]c2ccccc12` (stereo not drawn) was tested. Which growth did it give?
A: 21.7% (inactive)

Q: With `O=C(NCCNC(c1ccccc1)C(NCCNC(=O)c1ccccc1)c1ccccc1)c1ccccc1` (stereo not drawn) as the compound, how does the growth read?
A: 68.3% (inactive)

Q: For `CN1CCc2c(sc3nc4n(-c5ccc(Cl)cc5)cnn4c(=O)c23)C1`, which growth is on record?
A: 105% (inactive)

Q: `COc1ccc2cc1Oc1ccc(cc1)C[C@H]1c3cc(c(OC)cc3CCN1C)Oc1c(OC)c(OC)cc3c1[C@H](C2)N(C)CC3` was tested. Which growth did it give?
A: 29.8% (inactive)
